PubChem BioAssay (NCATS)
Inconclusive results are not listed. Activity calls are given as the source filed them. The call rests on the fitted dose curve; tested in HEK293 reporter line.

Assay: qHTS for Inhibitors of the Functional Ribonucleoprotein Complex (vRNP) of Lassa (LASV) Arenavirus: LASV Primary Screen - GLuc reporter signal (AID 1347082); further: nearly all actives have a fitted effect of over 60% in size
Conditions: LASV minigenome vRNP, Gaussia luciferase reporter; series mostly up to 57.5 µM; activity change, negative = inhibition: at the top concentration
On the % scale 0 is the no-effect control and ±100 the full control effect.

Row | Structure (SMILES) | activity change, negative = inhibition
1 | COc1ccc(C(=O)OCCc2ccc(O)cc2)cc1 | -1.55% (inactive)
2 | COc1cc2c(c(OC)c1OC)-c1c(cc3c(c1OC)OCO3)CC(C)C(C)C2 (stereo not given) | 2.65% (inactive)
3 | CC1(C)C[C@H]2C3=CCC4[C@@]5(C)CC[C@H](O)C(C)(C)C5CC[C@@]4(C)[C@]3(C)[C@@H](O)[C@@H](O)[C@@]2(CO)[C@@H](O)[C@@H]1O (stereo not given in full) | 0.613% (inactive)
4 | NC1C(O)OC(CO)[C@@H](O)[C@@H]1O[C@H]1O[C@@H](C(=O)O)C(O)C(O)C1O (stereo not given in full) | 13.2% (inactive)
5 | COC(=O)CC(C)CCC=C(C)C (stereo not given) | 2.9% [at 115 µM] (inactive)
6 | C[C@H](NC(=O)[C@@H](O)c1cc(F)cc(F)c1)C(=O)N[C@@H]1C(=O)N(C)c2ccccc2-c2ccccc21 | 3.77% (inactive)
7 | CC(=O)OC1C(OC(C)=O)C2C(C)CC3OC(=O)C(C)C3CC2(C)C1OC(C)=O (stereo not given) | 14.4% (inactive)
8 | CC(=O)CCc1ccc(O)cc1 | -1.15% [at 115 µM] (inactive)
9 | COC1=C(C)C(O)=C(C(=O)/C=C/c2ccccc2)C(=O)C1(C)C | 8.3% (inactive)
10 | CC(C)CNC(=O)/C=C/C=C/CCCC/C=C/c1ccc2c(c1)OCO2 | 15.2% (inactive)
11 | COc1c2c(c(C)c3c1C(=O)OC3)O[C@@]1(C)CC[C@@]3(O)C(C)(C)OC(=O)CC[C@]3(C)[C@H]1C2 | 3.89% (inactive)
12 | CC1=CCC(C(C)C)=CC1 | -15.8% [at 115 µM] (inactive)
13 | C=C1C[C@]23CC[C@H]4C(CO)(CO)C[C@@H](O)C[C@@]4(C)[C@@H]2CC[C@H]1C3 | -14.8% (inactive)
14 | C[C@@H]1C(=O)O[C@H]2[C@H]1CC[C@@]1(C)C(=O)C=C[C@@](C)(O)[C@H]21 | 7.66% (inactive)
15 | CCCCCCCCCCCCOC(C)=O | -1.38% [at 115 µM] (inactive)
16 | CC(C)=CCC[C@](C)(O[C@@H]1O[C@H](CO[C@@H]2OC[C@H](O[C@@H]3OC[C@@H](O)[C@H](O)[C@H]3O)[C@H](O)[C@H]2O)[C@@H](O)[C@H](O)[C@H]1O)C1CC[C@]2(C)C1[C@H](O)CC1[C@@]3(C)CC[C@H](O)C(C)(C)C3[C@@H](O)C[C@]12C (stereo not given in full) | -9% (inactive)
17 | CCC(=O)O[C@]1(C(=O)CO)CC[C@H]2[C@@H]3CCC4=CC(=O)CC[C@]4(C)[C@@H]3CC[C@@]21C | -0.618% (inactive)
18 | CC(C)=C[C@H]1C[C@H](C)[C@H]2CC[C@H](C)c3c(O[C@@H]4OC[C@@H](O)[C@H](O)C4O)c(O)c(C)c1c32 (stereo not given in full) | -3.73% (inactive)
19 | CC(=O)O[C@@H]1[C@H]2CC[C@@H]3[C@]1(C[C@@H](OC(C)=O)[C@@]1(O)C([C@@H]4O[C@@H]4C1(C)C)[C@]3(C)O)C[C@@]2(C)O (stereo not given in full) | -29.2% (inactive)
20 | COc1cc2oc(=O)ccc2cc1O | 8.71% (inactive)

Row | Structure (SMILES) | activity change, negative = inhibition
21 | COc1ccc(CCNC(=O)/C=C\c2ccccc2)cc1OC | -1.79% (inactive)
22 | CN[C@H]1[C@@H](O[C@@H]2[C@H](O[C@@H]3[C@@H](O)[C@@H](O)[C@@H](N=C(N)N)[C@@H](O)[C@@H]3N=C(N)N)O[C@H](C)[C@@]2(O)C=O)O[C@@H](CO)[C@@H](O)[C@H]1O | -3.73% [at 19.1 µM] (inactive)
23 | C[C@]12CC[C@@H](O)CC1=CC(=O)C1C2CC[C@]2(C)C(=O)[C@H](O)CC12 (stereo not given in full) | 7.58% (inactive)
24 | COc1ccc(-c2cc(=O)c3c(O)cc(OC4OC(COC5OC(C)C(O)C(O)C5O)C(O)C(O)C4O)cc3o2)cc1O (stereo not given) | -4.5% (inactive)
25 | C/C=C(/C)C(=O)O[C@@H]1c2cc3c(c4c2[C@@]2(CO4)C(=O)C(OC)=C(OC)C=C2C[C@@H](C)[C@H]1C)OCO3 | -8.37% (inactive)
26 | COC(=O)CC1[C@@]2(C)C[C@]34OC5(C)OC6(C7CC(=O)OC(c8ccoc8)[C@]7(C)CCC6(O5)[C@]13C)C(OC(C)=O)[C@]4(OC(C)=O)C2OC(C)=O (stereo not given in full) | 5.6% (inactive)
27 | COc1ccc(-c2oc3ccccc3c(=O)c2O)cc1 | 3.16% (inactive)
28 | CC(=O)Oc1ccc2c(=O)c(-c3ccccc3)c(C)oc2c1 | 0.593% (inactive)
29 | C/C=C(\C)C(=O)OC(C)(C)[C@H]1Cc2cc3ccc(=O)oc3cc2O1 | -18.6% (inactive)
30 | COc1ccc(C(=O)OC2CC3CCC(C2)[N+]3(C)[O-])cc1OC (stereo not given) | 13.1% (inactive)
31 | C=CC(C)(C)O[C@@H]1O[C@H](CO)[C@@H](O)[C@H](O)[C@H]1O | -9.29% (inactive)
32 | CC12CCC3C(CCC4CC(O)CCC43C)C1CC(O)C2 (stereo not given) | -3.94% (inactive)
33 | C[C@@H]1O[C@@H](O[C@H]2CC[C@@H](O[C@H]3[C@H](O)C[C@H](c4ccc5c(c4O)C(=O)C4=C(C5=O)[C@@]5(O)C(=O)C[C@](C)(O[C@H]6CC[C@H](O[C@H]7C=CC(=O)[C@H](C)O7)[C@H](C)O6)C[C@@]5(O)C=C4)O[C@@H]3C)O[C@H]2C)C=CC1=O | -17.5% [at 24.7 µM] (inactive)
34 | CNCC(=O)O | 3.98% (inactive)
35 | CCCC(=O)C(C)=O | -7.13% [at 115 µM] (inactive)
36 | O=C(Nc1ccc(Br)cc1)C(c1ccccc1)c1ccccc1 | -4.69% (inactive)
37 | c1ccc(-c2ccc3ccccc3n2)cc1 | -6.04% (inactive)
38 | COCCOCCOCCOC | -7.73% [at 115 µM] (inactive)
39 | O=[N+]([O-])c1cn2c(n1)OC[C@@H](OCc1ccc(OC(F)(F)F)cc1)C2 | -7.92% (inactive)
40 | CC(C)=CCC/C(C)=C/COC=O | 2.5% [at 115 µM] (inactive)

Assay: qHTS for Inhibitors of the Functional Ribonucleoprotein Complex (vRNP) of Lassa (LASV) Arenavirus: Viability assay - alamar blue signal for LASV Primary Screen (AID 1347083); further: nearly all actives have a fitted effect of over 80% in size
Conditions: cell viability, alamar blue fluorescence (LASV minigenome counter-screen); series mostly up to 57.5 µM; activity change, negative = reduced viability: at the top concentration

Row | Structure (SMILES) | activity change, negative = reduced viability
41 | COc1ccc(C(=O)OCCc2ccc(O)cc2)cc1 | -8.1% (inactive)
42 | COc1cc2c(c(OC)c1OC)-c1c(cc3c(c1OC)OCO3)CC(C)C(C)C2 (stereo not given) | -1.69% (inactive)
43 | CC1(C)C[C@H]2C3=CCC4[C@@]5(C)CC[C@H](O)C(C)(C)C5CC[C@@]4(C)[C@]3(C)[C@@H](O)[C@@H](O)[C@@]2(CO)[C@@H](O)[C@@H]1O (stereo not given in full) | 3.02% (inactive)
44 | NC1C(O)OC(CO)[C@@H](O)[C@@H]1O[C@H]1O[C@@H](C(=O)O)C(O)C(O)C1O (stereo not given in full) | 14.6% (inactive)
45 | COC(=O)CC(C)CCC=C(C)C (stereo not given) | 9.33% [at 115 µM] (inactive)
46 | C[C@H](NC(=O)[C@@H](O)c1cc(F)cc(F)c1)C(=O)N[C@@H]1C(=O)N(C)c2ccccc2-c2ccccc21 | 8.04% (inactive)
47 | CC(=O)OC1C(OC(C)=O)C2C(C)CC3OC(=O)C(C)C3CC2(C)C1OC(C)=O (stereo not given) | 8.57% (inactive)
48 | CC(=O)CCc1ccc(O)cc1 | 9.74% [at 115 µM] (inactive)
49 | COC1=C(C)C(O)=C(C(=O)/C=C/c2ccccc2)C(=O)C1(C)C | 16.4% (inactive)
50 | CC(C)CNC(=O)/C=C/C=C/CCCC/C=C/c1ccc2c(c1)OCO2 | 17.9% (inactive)
51 | COc1c2c(c(C)c3c1C(=O)OC3)O[C@@]1(C)CC[C@@]3(O)C(C)(C)OC(=O)CC[C@]3(C)[C@H]1C2 | -0.0323% (inactive)
52 | CC1=CCC(C(C)C)=CC1 | 13.5% [at 115 µM] (inactive)
53 | C=C1C[C@]23CC[C@H]4C(CO)(CO)C[C@@H](O)C[C@@]4(C)[C@@H]2CC[C@H]1C3 | 11.4% (inactive)
54 | C[C@@H]1C(=O)O[C@H]2[C@H]1CC[C@@]1(C)C(=O)C=C[C@@](C)(O)[C@H]21 | 4.4% (inactive)
55 | CCCCCCCCCCCCOC(C)=O | 8.41% [at 115 µM] (inactive)
56 | CC(C)=CCC[C@](C)(O[C@@H]1O[C@H](CO[C@@H]2OC[C@H](O[C@@H]3OC[C@@H](O)[C@H](O)[C@H]3O)[C@H](O)[C@H]2O)[C@@H](O)[C@H](O)[C@H]1O)C1CC[C@]2(C)C1[C@H](O)CC1[C@@]3(C)CC[C@H](O)C(C)(C)C3[C@@H](O)C[C@]12C (stereo not given in full) | 19.2% (inactive)
57 | CCC(=O)O[C@]1(C(=O)CO)CC[C@H]2[C@@H]3CCC4=CC(=O)CC[C@]4(C)[C@@H]3CC[C@@]21C | -2.15% (inactive)
58 | CC(C)=C[C@H]1C[C@H](C)[C@H]2CC[C@H](C)c3c(O[C@@H]4OC[C@@H](O)[C@H](O)C4O)c(O)c(C)c1c32 (stereo not given in full) | 2.03% (inactive)
59 | CC(=O)O[C@@H]1[C@H]2CC[C@@H]3[C@]1(C[C@@H](OC(C)=O)[C@@]1(O)C([C@@H]4O[C@@H]4C1(C)C)[C@]3(C)O)C[C@@]2(C)O (stereo not given in full) | -10.5% (inactive)
60 | COc1cc2oc(=O)ccc2cc1O | 1.19% (inactive)

Row | Structure (SMILES) | activity change, negative = reduced viability
61 | COc1ccc(CCNC(=O)/C=C\c2ccccc2)cc1OC | -14.7% (inactive)
62 | CN[C@H]1[C@@H](O[C@@H]2[C@H](O[C@@H]3[C@@H](O)[C@@H](O)[C@@H](N=C(N)N)[C@@H](O)[C@@H]3N=C(N)N)O[C@H](C)[C@@]2(O)C=O)O[C@@H](CO)[C@@H](O)[C@H]1O | 0.363% [at 19.1 µM] (inactive)
63 | C[C@]12CC[C@@H](O)CC1=CC(=O)C1C2CC[C@]2(C)C(=O)[C@H](O)CC12 (stereo not given in full) | 20.4% (inactive)
64 | COc1ccc(-c2cc(=O)c3c(O)cc(OC4OC(COC5OC(C)C(O)C(O)C5O)C(O)C(O)C4O)cc3o2)cc1O (stereo not given) | 0.09% (inactive)
65 | C/C=C(/C)C(=O)O[C@@H]1c2cc3c(c4c2[C@@]2(CO4)C(=O)C(OC)=C(OC)C=C2C[C@@H](C)[C@H]1C)OCO3 | 3.96% (inactive)
66 | COC(=O)CC1[C@@]2(C)C[C@]34OC5(C)OC6(C7CC(=O)OC(c8ccoc8)[C@]7(C)CCC6(O5)[C@]13C)C(OC(C)=O)[C@]4(OC(C)=O)C2OC(C)=O (stereo not given in full) | 12.7% (inactive)
67 | COc1ccc(-c2oc3ccccc3c(=O)c2O)cc1 | -4.09% (inactive)
68 | CC(=O)Oc1ccc2c(=O)c(-c3ccccc3)c(C)oc2c1 | -0.9% (inactive)
69 | C/C=C(\C)C(=O)OC(C)(C)[C@H]1Cc2cc3ccc(=O)oc3cc2O1 | 6.62% (inactive)
70 | COc1ccc(C(=O)OC2CC3CCC(C2)[N+]3(C)[O-])cc1OC (stereo not given) | 1.37% (inactive)
71 | C=CC(C)(C)O[C@@H]1O[C@H](CO)[C@@H](O)[C@H](O)[C@H]1O | 5.37% (inactive)
72 | CC12CCC3C(CCC4CC(O)CCC43C)C1CC(O)C2 (stereo not given) | 13% (inactive)
73 | C[C@@H]1O[C@@H](O[C@H]2CC[C@@H](O[C@H]3[C@H](O)C[C@H](c4ccc5c(c4O)C(=O)C4=C(C5=O)[C@@]5(O)C(=O)C[C@](C)(O[C@H]6CC[C@H](O[C@H]7C=CC(=O)[C@H](C)O7)[C@H](C)O6)C[C@@]5(O)C=C4)O[C@@H]3C)O[C@H]2C)C=CC1=O | -27.1% [at 24.7 µM] (inactive)
74 | CNCC(=O)O | 28.3% (inactive)
75 | CCCC(=O)C(C)=O | 1.14% [at 115 µM] (inactive)
76 | O=C(Nc1ccc(Br)cc1)C(c1ccccc1)c1ccccc1 | -12.2% (inactive)
77 | c1ccc(-c2ccc3ccccc3n2)cc1 | 4.77% (inactive)
78 | COCCOCCOCCOC | -3.25% [at 115 µM] (inactive)
79 | O=[N+]([O-])c1cn2c(n1)OC[C@@H](OCc1ccc(OC(F)(F)F)cc1)C2 | 0.334% (inactive)
80 | CC(C)=CCC/C(C)=C/COC=O | -0.165% [at 115 µM] (inactive)
